Results: PubChem BioAssay AID493087 (The Scripps Research Institute Molecular Screening Center, 2011)
Among all 340,000 compounds or so, about 240 (0.071%) were called active.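 Rule for the calls: active = activation above the mean of all tested compounds plus 3 SD, set per screening campaign (cut at about 17% in these data); inactive = the rest.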 Shown is part of a subset that was picked to be rich in actives.

Target: Insulin-degrading enzyme (Homo sapiens) (UniProt P14735)
Assay: enhanced cellular IDE Abeta cleavage – fluorescence polarization, HEK cells, FAbeta-B substrate, primary screen (AID 493087)
Conditions: at 5.96 µM, hits give high values, 0% vehicle, 100% cell-free pure enzyme wells

Sequence of Insulin-degrading enzyme (Homo sapiens) (P14735 whole entry, looked up): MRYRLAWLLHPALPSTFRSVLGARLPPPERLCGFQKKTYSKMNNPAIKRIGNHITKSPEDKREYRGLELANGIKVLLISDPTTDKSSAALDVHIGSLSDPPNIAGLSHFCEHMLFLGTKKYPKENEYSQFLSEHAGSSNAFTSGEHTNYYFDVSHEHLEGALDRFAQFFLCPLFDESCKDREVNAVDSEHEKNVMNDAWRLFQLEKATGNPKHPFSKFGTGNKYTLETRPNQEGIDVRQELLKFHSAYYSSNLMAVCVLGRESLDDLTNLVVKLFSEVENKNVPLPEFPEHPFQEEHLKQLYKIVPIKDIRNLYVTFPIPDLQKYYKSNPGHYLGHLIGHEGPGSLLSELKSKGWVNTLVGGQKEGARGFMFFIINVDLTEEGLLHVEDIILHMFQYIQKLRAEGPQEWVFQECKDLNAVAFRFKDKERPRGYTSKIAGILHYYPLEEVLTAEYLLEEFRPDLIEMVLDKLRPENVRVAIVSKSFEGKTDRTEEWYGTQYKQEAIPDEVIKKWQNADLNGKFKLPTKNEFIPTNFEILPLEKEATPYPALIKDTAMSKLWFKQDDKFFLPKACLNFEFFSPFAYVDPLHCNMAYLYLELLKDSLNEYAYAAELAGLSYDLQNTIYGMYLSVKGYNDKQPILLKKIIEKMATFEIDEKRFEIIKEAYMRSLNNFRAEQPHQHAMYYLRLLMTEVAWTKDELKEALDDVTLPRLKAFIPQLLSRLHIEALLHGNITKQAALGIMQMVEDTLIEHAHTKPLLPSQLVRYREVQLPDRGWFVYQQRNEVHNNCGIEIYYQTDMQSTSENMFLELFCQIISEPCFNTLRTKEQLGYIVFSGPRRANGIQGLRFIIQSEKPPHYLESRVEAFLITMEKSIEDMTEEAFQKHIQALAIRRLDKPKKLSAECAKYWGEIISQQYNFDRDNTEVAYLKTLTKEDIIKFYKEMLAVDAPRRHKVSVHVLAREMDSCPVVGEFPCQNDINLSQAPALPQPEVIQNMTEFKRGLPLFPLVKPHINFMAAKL

activation, active:
NC(=O)c1ccc(NC(=O)COC(=O)c2c3c(nc4ccccc24)/C(=C\c2ccc4c(c2)OCO4)CCC3)cc1 39.3%, Cc1c(CN2CCC(CO)(CCOc3ccccc3)CC2)[nH]c2ccc(Cl)cc12 24.6%, COc1cccc2sc(N(CCCN(C)C)C(=O)C(c3ccccc3)c3ccccc3)nc12 31%, CCn1c(=O)c([N+](=O)[O-])c(NCc2ccc3c(c2)OCO3)c2ccccc21 23.5%, Cc1ccccc1OC/C(O)=C(\C#N)c1nc2ccccc2[nH]1 22.2%, CCN1CCN(CCNC(=O)c2ccc(/C=C3/Sc4ccccc4N(Cc4cccc(C)c4)C3=O)cc2)CC1 24.8%, Cc1ccc(O)c(NC(=S)NC(=O)COc2ccc(Br)cc2)c1 18.1%

activation, inactive:
NC(=O)COC(=O)c1ccc2c(c1)C(=O)N(Cc1ccco1)C2=O 1.77%, N#Cc1cccc(CN2CCC(=O)N([C@H](CO)c3ccccc3)CC2)c1 2.37%, O=S(=O)(Nc1ccc2ccccc2c1)N1CCCCC1 1.85%, COc1ccc(S(=O)(=O)N2CCN(c3cnccn3)CC2)cc1 0.13%, COc1ccc(-c2c(-c3cc(OC)cc(OC)c3)n(C)c3ccc(-c4ccn[nH]4)cc23)cc1 1.2%, N#Cc1ccccc1NC(=O)COc1c(Br)cc(Br)c2cccnc12 -2.72%, CC(=O)N1CCCc2cc(S(=O)(=O)N3CCCC(C(=O)N4CCN(c5cccc(Cl)c5)CC4)C3)ccc21 (stereo unspecified) 1.25%, Cc1ccc(S(=O)(=O)N(C)CC(=O)NCC(c2ccc(F)cc2)N2CCOCC2)cc1 (stereo unspecified) 1.51%, O=C(CCC(=O)N1CCN(S(=O)(=O)c2ccc(Cl)cc2)CC1)NCc1cccc(C(F)(F)F)c1 2.14%, COc1cc2c3c(c1)/C(=C1/SC(=S)NC1=O)C(=O)N3C(C)(C)C=C2C 3.91%, COc1ccc(C(=O)CN2C(=O)NC(C)(c3ccc(C)cc3)C2=O)cc1OC (stereo unspecified) -1.44%, Cc1cccc(C(=O)NC(=S)N2CCN(c3ccc([N+](=O)[O-])cc3)CC2)c1 7.97%, O=C(NCCc1ccc(F)cc1)c1ccc2nccnc2c1 -0.11%, COC(=O)c1ccc(CNC(=O)Cn2cc(C)c(=O)[nH]c2=O)cc1 4.54%, C=CCn1c(=O)c(C(=O)NCc2ccc3c(c2)OCO3)c(O)c2ccccc21 3.17%, Cc1noc(C)c1NC(=O)Nc1cccc2c1O[C@H](CN(C)S(=O)(=O)c1c(C)noc1C)[C@@H](C)CN([C@H](C)CO)C2=O -2.65%, O=C(COC(=O)c1ccncc1)Nc1ccc2c(c1)OCO2 3.58%, Cn1c2ccccc2c2cc(/C=C(\NC(=O)c3ccccc3)C(=O)NCC(=O)O)ccc21 -43.6%, CCOC(=O)C1CCCN(S(=O)(=O)c2ccc3c(c2)C(C)(C)C(=O)N3C)C1 (stereo unspecified) 4.3%, Cn1c(=O)c2cc(S(=O)(=O)NCCC(=O)Nc3ccc(F)cc3F)ccc2n(C)c1=O 5.29%, CCOC(=O)CSc1nnc(CNC(=O)c2cccs2)n1-c1cc(OC)ccc1OC 0.94%, CN(C(=O)CSc1nnc(C2CC2)n1C)C1CCCc2ccccc21 (stereo unspecified) 0.43%, COc1cccc(NC(=O)CC(c2ccc(OC(C)C)cc2)c2ccccc2OC)c1 (stereo unspecified) 5.55%, CCCC[C@@H]1CN=C(N)N1CCc1cc(C(F)(F)F)cc(C(F)(F)F)c1 5.76%, O=C1/C(=C\c2ccc(O)cc2)CCC1CNc1ccc(Cl)cc1 (stereo unspecified) -1.61%, Cc1ccccc1OC(=O)Cn1c(C(F)(F)F)nc2ccccc21 3.41%, CC(C)[C@@H](C(=O)OCC(=O)c1ccc2c(c1)NC(=O)CO2)N1C(=O)c2ccccc2C1=O 6.47%, CCc1nnc(NC(=O)C2CC(=O)N(c3ccc4c(c3)OCCO4)C2)s1 (stereo unspecified) 3.02%, CC1CC(C)CN(CCCNC(=O)c2csc3c2CCCCC3)C1 (stereo unspecified) 0.64%, C=CCOC(=O)C1=C[C@H](c2ccc(Br)cc2)C[C@H](OCCCCO)O1 -1.17%, NS(=O)(=O)c1ccc(NC2=CC(c3ccc(F)cc3)N(c3ccc(S(N)(=O)=O)cc3)C2=O)cc1 (stereo unspecified) 1.07%, O=S(=O)(/C=C/c1ccccc1)NCCc1ccccn1 2.29%, COC(=O)c1sc2[nH]c(=S)n(N)c(=O)c2c1C 3.84%, O=C(NCc1ccncc1)C(=O)NCC1OCCN1S(=O)(=O)c1ccc(Br)cc1 (stereo unspecified) 1.15%, Cc1cc2oc(C(=O)Nc3c(C)n(C)n(-c4ccccc4)c3=O)c(C)c2cc1Cl 1.29%, CCOC(=O)/C=C/c1ccc(C(F)(F)F)cc1S(=O)(=O)NC(C)(C)C -1.81%, S=C1Nc2cc(Cl)ccc2Sc2ccccc21 0.11%, CCSc1nc(=S)n(CC)c(C)c1C(C)=O -2.33%, CN(Cc1cccs1)C(=O)CN1C(=O)c2ccccc2S1(=O)=O 0.93%, COc1cc(Cl)cc(C2NC(=O)NC(C)=C2C(=O)NCc2ccccc2)c1O (stereo unspecified) -1.41%, CC1CCC(NS(=O)(=O)c2ccc3c(c2)CC(=O)N3)CC1 (stereo unspecified) 3.97%, Cn1nccc1C(=O)N1CCCC(C(=O)c2ccc(Oc3ccccc3)cc2)C1 (stereo unspecified) -8.2%, CN(C)S(=O)(=O)c1ccc(N2CCCC2=O)c([N+](=O)[O-])c1 5.59%, COc1ccc(-n2ncc3c2CC(C)(C)CC3NC(=O)CCc2c(C)nn(C)c2C)cc1 (stereo unspecified) 5.01%, CN1CCC(=NNC(=O)CN(c2cccc(Cl)c2)S(C)(=O)=O)CC1 2.41%, O=C(CN1C(=O)NC(Cc2ccccc2)(Cc2ccccc2)C1=O)NCC1CCCCC1 2.02%, CCc1cc(=O)oc2cc(OCC(=O)N3CCCc4ccccc43)ccc12 -2.67%, O=C(CN1C(=O)CC(c2ccccc2)=Nc2ccccc21)NC1CCCCC1 1.38%, CC12CCCCC1=CC(=O)CC2 (stereo unspecified) 3.28%, Cc1ccc(S(=O)(=O)N2CC(C)N(S(C)(=O)=O)C2)cc1 (stereo unspecified) 2.36%, COCC1CCN(C(=O)CCc2nnc(C3(c4ccc(Cl)cc4)CCC3)o2)C1 (stereo unspecified) 0.92%, CCC(Cc1ccccc1)NS(=O)(=O)c1ccc2c(c1)NC(=O)CS2 (stereo unspecified) 4.18%, O=C(NCCCN1CCOCC1)c1ccc2c(c1)N(Cc1cccc(F)c1)C(=O)c1ccccc1S2 0.8%, CN1CCN(CCCNC(=O)c2ccc(/C=C3\Oc4ccccc4N(Cc4ccc(Cl)cc4)C3=O)cc2)CC1 -0.17%, CCC1CCCCN1C(=S)Nc1ccc(C(C)=O)cc1 (stereo unspecified) 1.79%, CCOC(=O)c1cc2c(=O)n3ccccc3nc2n(CC(C)C)c1=NC(=O)c1c(-c2c(F)cccc2Cl)noc1C 1.41%, CC1(C)CC(N2CCN(C(c3ccccc3)c3ccccc3)CC2)=CC(=[N+]2CCCCC2)C1 0.04%, Oc1c(CN2CCOCC2)ccc(CN2CCOCC2)c1O -3.83%, c1ccc2c(c1)CCc1snnc1-2 2.79%, NC1=NOC(=O)C1C1CCCCC1 (stereo unspecified) 5.24%, COC(=O)Nc1ccc(S(=O)(=O)N(C)CC(F)(F)C(F)F)cc1 3.58%, Brc1ccc(/C=N/N2CCN(C3c4ccccc4-c4ccccc43)CC2)s1 -7.03%, CCc1ccc(C(=O)NNC(=O)C2CCN(c3ncnc4sc(C)c(C)c34)CC2)cc1 -11.5%, COc1ccc(C(=O)NCCn2nc(C)cc2C)cc1OC1CCN(C(C)=O)CC1 1.62%, O=c1nc(N2CCOCC2)nc2n1CCO2 -0.31%, Cc1ccc(S(=O)(=O)/N=C(\CN2CCOCC2)N2CCOCC2)cc1 -5.66%, COc1cc2[nH]c(O)c(C=O)c2cc1OC -5.21%, COc1ccc(C(=O)Nc2cc(C)ccc2NC(=O)COc2ccccc2)cc1 0.16%, CCS(=O)(=O)c1ccc(O)c(NC(=O)COc2ccc(Cl)cc2)c1 0.73%, Cc1cc(C)n2nc(C(=O)Nc3cccc(S(=O)(=O)N4CCOCC4)c3)nc2n1 1.61%, COc1ccc([C@H]2CC(=O)C=C(/C=C/c3ccc(Cl)cc3)C2)cc1 3.83%, COCc1cc(C)n(CC(=O)NCC2CCCO2)c(=O)c1C#N (stereo unspecified) -1.81%, COc1ccc(CCNC(=O)COC(=O)C2CC2C)cc1 (stereo unspecified) 3.39%, O=C(CCCCCCCC(=O)N1CCCCC1)N1CCCCC1 -0.9%
